Out of some 420,000 compounds screened, about 50,000 (12%) were called active. About 26% were inconclusive and are not listed. The sample holds actives, similar compounds and a random draw of the others, so the mix is not that of the screen. Calls follow the shape of the dose curve; as a rule, active = well fitted inhibition curve with a large enough effect; inconclusive = small, poorly fitted or top-dose-only effect; inactive = flat fitted curve, though single readings scatter.
Test: qHTS for Inhibitors of human tyrosyl-DNA phosphodiesterase 1 (TDP1): qHTS in cells in presence of CPT; also: nearly all actives have a fitted effect of over 55% in size
Conditions: chicken DT40 Tdp1-/-;hTDP1 cells + 20 nM CPT, ATP luminescence, 48 h; series mostly up to 46.2 µM; activity change, negative = growth inhibition: at the top concentration
Summary of the method: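 Cell growth measured by CellTiter-Glo luminescence after a minimum 48 h, 37 C compound exposure with 20 nM CPT in Tdp1-knockout DT40 cells stably expressing hTDP1, seeded 400/well; qHTS titration format.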
% is scaled to controls: 0 for no effect and ±100 for the full control effect; potency is read from the fitted curve at half-maximal effect.

Row | Compound | activity change, negative = growth inhibition | Potency
1 | C/C(=N/NC(=S)Nc1ccccc1)c1ccc2c(c1)OCO2 | – | 0.82 µM (active)
2 | Cc1nc(N)c(Br)c(C)c1Br | -6.26% (inactive) | –
3 | COc1ccccc1NC1=NC2(CCCC2)N=C(N)N1 | -12.7% (inactive) | –
4 | CC1(C(=O)NS(=O)(=O)Cc2cccc(Cl)c2)CCN1C(=O)Cc1ccccc1 (stereo unspecified) | -21.3% (inactive) | –
5 | O=C(CSc1nnnn1C1CCCC1)N1CCCCC1 | -12.8% (inactive) | –
6 | COc1ccc(S(=O)(=O)N(CC(=O)N/N=C/c2ccc(C(=O)O)cc2)Cc2ccccc2)cc1OC | -0.989% (inactive) | –
7 | COc1ccc(C(CCNCc2ccccc2F)c2ccc(F)cc2)cc1 (stereo unspecified) | – | 16.4 µM (active)
8 | O=C1OCCC1=COCCCCOC=C1CCOC1=O | -10.4% (inactive) | –
9 | CC(C)=C(NC(=O)c1ccco1)C(=O)NCCc1nc2ccccc2[nH]1 | 14% (inactive) | –
10 | Cc1ccccc1N1CCN(CCCN2C(=O)C3CCCCN3C2=O)CC1 (stereo unspecified) | -24.5% (inactive) | –
11 | COc1ccccc1/C=C/CN1CCC(CO)(Cc2ccccc2)CC1 | -38.5% (inactive) | –
12 | CC1(C(=O)Nc2ccccc2Br)CCN1C(=O)CC1CC1 (stereo unspecified) | -2.61% (inactive) | –
13 | COc1cccc2c(N/N=C/c3ccco3)cc(C)nc12 | -2.9% (inactive) | –
14 | Cc1ccc(S(=O)(=O)CCC(=O)OCC(=O)N(C)C2CCS(=O)(=O)C2)cc1 (stereo unspecified) | -1.21% (inactive) | –
15 | CCCCOc1ccc(C(=O)NN2CCN(C)CC2)cc1 | -8.94% (inactive) | –
16 | CC(C)NC(=O)COCc1cc(-c2ccc3c(c2)OCO3)on1 | -0.118% (inactive) | –
17 | Cn1c(=N)n(CC(O)c2cccs2)c2ccccc21 (stereo unspecified) | 0.351% (inactive) | –
18 | Cc1ccc(C(=O)c2ccc(N3CCN(C)CC3)c([N+](=O)[O-])c2)cc1 | – | 18.4 µM (active)
19 | O=C1CS(=O)CN1c1ccc(Oc2ccccc2)cc1 (stereo unspecified) | -3.4% (inactive) | –
20 | O=C(CSc1nnc2ccccn12)c1ccccc1 | -8.77% (inactive) | –
21 | Cc1cc(C2=NNC(=Nc3ccc(S(=O)(=O)N4CCOCC4)cc3)SC2)c(C)n1CC1CCCO1 (stereo unspecified) | – | 5.17 µM (active)
22 | Cc1cc(N/N=C/c2ccccc2F)c2ccccc2n1 | 1.17% (inactive) | –
23 | COc1ccc(C(=O)c2oc3ccc(Br)cc3c2NC(C)=O)cc1 | -24.2% (inactive) | –
24 | CCCSC(=S)NC1CCS(=O)(=O)C1 (stereo unspecified) | – | 16.4 µM (active)
25 | COc1ccc(Br)cc1/C=N/Nc1ccc(Cl)c(C(=O)O)c1 | 2.98% (inactive) | –
26 | CCOC(=O)c1ccc(CS(=O)c2ccc(Cl)cc2)o1 (stereo unspecified) | -18.3% (inactive) | –

Row | Compound | activity change, negative = growth inhibition | Potency
27 | COc1ccccc1NC(=O)CN1C(=O)c2ccccc2Sc2ccc(C(=O)N3CCCC3)cc21 | 8.88% (inactive) | –
28 | CCC(=O)N1CCc2cc(Br)cc(S(=O)(=O)CCC(=O)N3CCN(c4ccc(F)cc4)CC3)c21 | – | 20.6 µM (active)
29 | Cc1ccc(S(=O)(=O)N(C)C)cc1NC(=O)c1ccc(-n2cncn2)c([N+](=O)[O-])c1 | -3.09% (inactive) | –
30 | Cc1ccsc1C1C(C#N)=C(N)OC2=C1C(=O)CC(C)(C)C2 (stereo unspecified) | 4.55% (inactive) | –
31 | CCOC(=O)c1c(C)[nH]c(C)c1S(=O)(=O)N(C)CC(=O)Nc1ccccc1C | -0.387% (inactive) | –
32 | O=C(O)C1CCCN1C1=NS(=O)(=O)c2ccccc21 (stereo unspecified) | 3.57% (inactive) | –
33 | CC[C@]1(c2ccccc2OC)C(=O)N(C(=O)OC)N1C(=O)OC | – | 20.6 µM (active)
34 | COc1ccc(CC(=O)Nc2ccc3c(c2)CCC3)cc1S(=O)(=O)N1CCOCC1 | -14.9% (inactive) | –
35 | CCOc1ccc2c(=O)c(-c3ccc4c(c3)OCCCO4)c(C)oc2c1 | – | 18.4 µM (active)
36 | Cc1ccc(C(=O)NCC(=O)OCC(=O)Nc2cccc(S(=O)(=O)N3CCCC3)c2)cc1C | -26.5% (inactive) | –
37 | O=C(Nc1n[nH]c(C(F)(F)F)n1)c1cccs1 | -21.7% (inactive) | –
38 | COC(=O)c1c(NC(=O)c2ccccc2F)sc2c1C(C(=O)OC)CC2 (stereo unspecified) | -29% (inactive) | –
39 | COc1ccc(-c2ccc(Nc3ccc(S(=O)(=O)N4CCCC4)cc3)nn2)cc1OC | – | 16.4 µM (active)
40 | CC(C)(C)C(=O)Cn1c(NCCO)nc2ccccc21 | -3.07% (inactive) | –
41 | CCCc1nn2c(=O)cc(COC(=O)c3ccc(NC(=O)COc4ccc(F)cc4)cc3)nc2s1 | -14.8% (inactive) | –
42 | Cc1cccc(OCC(=O)Nc2ccc(C(=O)O)cc2NC(=O)COc2cccc(C)c2)c1 | -8.69% (inactive) | –
43 | CS(=O)(=O)N(Cc1ccccc1Cl)c1ccc(C(=O)NCc2cccnc2)cc1 | – | 23.1 µM (active)
44 | O=C(CN1C(=O)CCn2nc(-c3ccccc3)cc21)NCc1ccccc1 | -2.41% (inactive) | –
45 | Cc1cccc(NC(=O)c2cccc(C(F)(F)F)c2)c1 | -9.45% (inactive) | –
46 | CCCc1cc(=O)oc2c(C)c(OCC(=O)N3CCC(C(=O)O)CC3)ccc12 | -4.53% (inactive) | –
47 | CCCNC(=S)N1CCC(NC(=O)C23CC4CC(CC(C4)C2)C3)CC1 | -18.2% (inactive) | –
48 | COC(=O)c1ccc(CNC(=O)C2CCC(=O)N(Cc3ccccn3)C2)cc1 (stereo unspecified) | -14.2% (inactive) | –
49 | CCn1nc(C)cc1C(=O)N1CCCC(C(=O)c2cccc(OC)c2)C1 (stereo unspecified) | -26.5% (inactive) | –
50 | CCc1ccc(C(=O)OCC(=O)NCC(F)(F)F)cc1 | 0.645% (inactive) | –
51 | COc1ccccc1NS(=O)(=O)c1ccc(C)c(C(=O)NCC(c2ccco2)N(C)C)c1 (stereo unspecified) | 12.3% (inactive) | –

Source: PubChem BioAssay AID686979 (National Center for Advancing Translational Sciences (NCATS), 2013)
